Compound activity (PubChem)
CHT allo act: allosterically activates the human high affinity choline transporter; Q9GZV3; CHT-expressing cells, membrane potential dye, choline EC20; hits give high values; LV-AA mutant CHT in HEK293 cells; B-score at 10 µM; actives 0.49% (n = 310,000); AID 488977;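 active means initial fluorescence not abnormally high and integrated response B-score, plate-corrected, over 3 SD above library mean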
CHT block: inhibits the human high affinity choline transporter; Q9GZV3; CHT-expressing cells, membrane potential dye, choline response; hits give low values; B-score at 10 µM; actives 0.86% (n = 310,000);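 active means B-score over 3 SD under the library average, and starting fluorescence ratio not unusually high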;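 further: choline stimulus applied at its EC90 after an EC20 pre-addition; B-score computed on integrated fluorescence ratio after choline addition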
MEKK3 PB1 HTS: raises or lowers MEK5 binding to the human MEKK3 PB1 domain; bead-based flow cytometry, Alexa488-MEK5 binding to MEKK3; actives lie on both sides; 0 = blocked by unlabeled MEK5, 100 = vehicle; binding response (% of control), % at 10 µM; actives 1.4% (n = 290,000);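 active means binding response more than 3 SD above or below the average of its plate-row segment, actives on both sides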;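 further: Alexa488 bead fluorescence after subtracting the streptavidin-only scavenger bead signal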
Target sequence (Q99759 whole entry, looked up, the tested form may be a part): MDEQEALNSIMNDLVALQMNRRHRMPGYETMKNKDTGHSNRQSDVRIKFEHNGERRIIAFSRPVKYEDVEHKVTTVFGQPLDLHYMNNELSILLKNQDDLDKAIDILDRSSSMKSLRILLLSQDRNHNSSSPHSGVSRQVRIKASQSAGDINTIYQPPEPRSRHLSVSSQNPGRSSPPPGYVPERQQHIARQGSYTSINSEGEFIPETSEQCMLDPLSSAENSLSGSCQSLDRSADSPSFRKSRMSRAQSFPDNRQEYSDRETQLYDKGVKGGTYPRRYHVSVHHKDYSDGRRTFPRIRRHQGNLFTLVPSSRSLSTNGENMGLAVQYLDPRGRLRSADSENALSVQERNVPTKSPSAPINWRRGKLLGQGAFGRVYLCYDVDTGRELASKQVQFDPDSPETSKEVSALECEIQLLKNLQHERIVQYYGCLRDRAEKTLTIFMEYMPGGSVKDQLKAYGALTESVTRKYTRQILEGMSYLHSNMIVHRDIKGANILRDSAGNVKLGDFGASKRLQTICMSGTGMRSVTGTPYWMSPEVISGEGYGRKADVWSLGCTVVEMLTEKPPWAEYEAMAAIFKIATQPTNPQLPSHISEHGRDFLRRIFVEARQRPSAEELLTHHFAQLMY
MEKK2 WT-MEK5: raises or lowers MEK5 binding to wildtype human MEKK2 PB1 domain; Q9Y2U5; bead flow cytometry, Alexa488-MEK5 binding to MEKK2 WT; actives lie on both sides; binding response (% of control), % at 10 µM; actives 1.1% (n = 290,000); AID 1531; in the data active means binding response below about 67% or above about 130%
Mot1-301 SUMO: SUMOylation pathway inhibition by Mot1-301 growth rescue. S. cerevisiae Mot1-301 growth rescue, ATP luminescence, 38.5C; percent above DMSO median, 100 means doubled. growth rescue, % at 18.8 µM. actives 1% (n = 320,000). AID 2716;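 active means every valid replicate shows activation above 250% relative to neutral control wells; inactive means the rest, any valid replicate at or below 250%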;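 further: OY570 slx delta 5 strain wells were the positive control but not used for scaling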
MEKK2 mut-MEK5: signal of MEK5 binding to mutant human MEKK2 PB1 domain | bead flow cytometry, Alexa488-MEK5 binding to MEKK2 mutant | percent response, % at 10 µM | actives 0.35% (n = 290,000); in the data active means percent response above about 24%, passing the limit was not always enough
MEKK2wt confirm: raises or lowers MEK5 binding to wildtype human MEKK2, retest; shares compounds with MEKK3 PB1 HTS; bead flow cytometry, Alexa488-MEK5 binding to MEKK2 WT; actives lie on both sides; binding response (% of control), % at 10 µM; actives 2.4% (n = 5,900); in the data active means binding response below about 16% or above about 210%; inactive means in between
MEKK2mut confirm: signal of MEK5 binding to mutant human MEKK2, retest | percent response, % at 10 µM | AID 1893 | bead flow cytometry, Alexa488-MEK5 binding to MEKK2 mutant | actives 2% (n = 5,900) | shares compounds with MEKK3 PB1 HTS; in the data active means percent response mostly above about 71%, no sharp cut-off; inactive means mostly below about 38%;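 further: higher means compound restores mutant binding toward wildtype level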
MEKK3 confirm: MEKK3-MEK5 PB1 inhibition, single concentration confirmation. bead flow cytometry, Alexa488-MEK5 binding to MEKK3; hits give low values. binding response (% of control), % at 10 µM. shares compounds with MEKK3 PB1 HTS. actives 1.8% (n = 5,900). AID 1894;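 active means binding response below 72% of control, or above a set upper limit, though filed actives all read lower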;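 further: 100% = DMSO only wells and 0% = binding blocked by excess unlabeled MEK5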
CHT activ conf: confirmation of human choline transporter (CHT) activators | actives 91% (n = 2,500) | activation, % at 10 µM | shares compounds with CHT allo act | CHT-expressing cells, membrane potential dye fluorescence (FDSS); % of choline EC20–EC90 response window; HEK293 expressing CHT LV-AA mutant; choline added at its EC20 | AID 504833;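 active means primary screen active, with duplicate mean activation above negative control mean plus 3 SD, cut at about 11% in these data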
HEK293 MP dye: activity in parental HEK293 cells lacking CHT | shares compounds with CHT allo act | membrane potential dye fluorescence (FDSS); measured after EC20 choline addition | ratio readout change at 10 µM, hits read low | actives 62% (n = 2,500);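 active means duplicate-averaged ratio beyond 3 SD from buffer wells, up or down, though filed actives are nearly all decreases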
* = called active by the depositor; i = inactive; nt = no result shown; [ ] = dose if it differs, or a comment. This is a sample that favours compounds with a hit; in the whole collection about 4.1% have one here.

SMILES	CHT allo act	CHT block	MEKK3 PB1 HTS	MEKK2 WT-MEK5	Mot1-301 SUMO	MEKK2 mut-MEK5	MEKK2wt confirm	MEKK2mut confirm	MEKK3 confirm	CHT activ conf	HEK293 MP dye
CCn1c2ccccc2c2cc(CNCc3ccc(OC)cc3OC)ccc21	15.8*	i	107.0	170.0*	3.3	17.0	175.0	11.0	98.0	8.8	i
OCCNc1nc(-c2ccccc2)nc2ccccc12	i	i	97.0	98.0	5.3	-2.0	nt	nt	nt	nt	nt
COc1cccc(CNC(=O)C2CCCN(S(=O)(=O)c3ccc4c(c3)C(C)(C)C(=O)N4C)C2)c1 (stereo not drawn)	i	i	103.0	105.0	-14.3	-2.0	nt	nt	nt	nt	nt
Cc1ccc(-n2cc(CNCCCn3ccnc3C)c(-c3ccc(F)cc3)n2)cc1	i	i	115.0	306.0*	4.3	178.0*	204.0	77.0*	116.0	31.8*	-32.1*
CCC(O)(CC)C(=O)N/N=C/c1cc(Br)cc(Br)c1O	i	i	134.0*	127.0	493.9*	23.0	104.0	3.0	103.0	14.1*	i
CC(NC(=O)/C(=C\c1ccco1)NC(=O)c1ccccc1Br)C(=O)O (stereo not drawn)	i	i	105.0	104.0	3.0	11.0	nt	nt	nt	nt	nt
Cc1ccc(OCC(O)Cn2c(=N)n(CCN3CCCCC3)c3ccccc32)cc1 (stereo not drawn)	9.58*	i	105.0	145.0*	-5.5	4.0	130.0	10.0	102.0	19.5*	i
CN1CCc2c(sc3nc(SCC(N)=O)n(-c4ccccc4)c(=O)c23)C1	i	i	99.0	105.0	-0.2	79.0*	94.0	-6.0	99.0	40.5*	-33.8*
CCOC(=O)/C(C#N)=N\Nc1cc(Cl)ccc1OC	i	i	100.0	101.0	-0.2	5.0	nt	nt	nt	nt	nt
CC(C)(C)NC(=O)c1oc2ccccc2c1COc1ccccc1	i	i	69.0*[inhibitor]	102.0	2.6	-1.0	103.0	-12.0	97.0	32.8*	i
O=C(NCCC1=CCCCC1)c1cc(S(=O)(=O)N2CCOCC2)ccc1F	i	i	nt	nt	2.5	nt	nt	nt	nt	nt	nt
CCCOP(=O)(OCCC)C(NC(=O)C(C)(C)C)c1ccccc1 (stereo not drawn)	i	i	104.0	102.0	-25.2	0.0	nt	nt	nt	nt	nt
Cn1c(C(=O)NCCCN2CCOCC2)cc2c(=O)n(C)c3ccccc3c21	i	i	96.0	94.0	-7.4	-1.0	nt	nt	nt	nt	nt
CC(C)Nc1ccc(C(CC(N)=O)NC(=O)c2ccc(Br)cc2)cc1[N+](=O)[O-] (stereo not drawn)	i	i	97.0	102.0	1.7	1.0	nt	nt	nt	nt	nt
Cc1ccc(S(=O)(=O)N2CCCCC2)cc1NS(=O)(=O)c1ccccc1F	nt	nt	nt	nt	0.2	nt	nt	nt	nt	nt	nt
CCn1cc(CN2CCC(C(=O)Nc3cccc(-c4cccc(F)c4)c3)CC2)cn1	i	i	103.0	128.0	10.4	11.0	nt	nt	nt	nt	nt
CCCCCCCCCCOC(=O)Cn1c(COc2cccc(C)c2)[n+](C)c2ccccc21	i	i	123.0*	402.0*	68.9	112.0*	254.0*	90.0*	109.0	6.5	-40.7*
CCC(=O)N1CCc2cc(S(=O)(=O)N3CCN(c4ccccc4Cl)CC3)ccc21	i	i	104.0	100.0	-14.2	0.0	nt	nt	nt	nt	nt
COc1ccccc1N(CC(=O)N1CCOCC1)S(C)(=O)=O	i	i	106.0	109.0	1.5	2.0	nt	nt	nt	nt	nt
CCN1C(=O)c2cccc3c(S(=O)(=O)NCCCN4CCOCC4)ccc1c23	6.96*	i	125.0*	124.0	2.5	6.0	105.0	5.0	106.0	59.5*	-53.8*
COc1ccc(NC(=O)c2cc(S(=O)(=O)N3CCCCC3)c[nH]2)c(OC)c1	i	i	94.0	89.0	1.9	-5.0	nt	nt	nt	nt	nt
CCc1ccc(C(O)(CNCc2ccccc2)c2ccccc2)cc1 (stereo not drawn)	i	i	111.0	120.0	5.9	26.0*	114.0	9.0	106.0	24.5*	i
N#Cc1ccc(COC(=O)CSc2nnc(C3CCCCC3)n2N)cc1	i	i	102.0	105.0	0.4	6.0	nt	nt	nt	nt	nt
CC[n+]1c(/C=C/N(C)c2ccccc2)oc2ccccc21	i	i	72.0*[inhibitor]	99.0	-2.6	-1.0	103.0	3.0	103.0	51.5*	-30.1*
CCOc1cc(/C=C2/C(=O)ON=C2C)ccc1O	i	i	107.0	101.0	33.7	5.0	nt	nt	nt	nt	nt
CCc1ccc(NC(=O)CSc2nnc(-c3cnccn3)n2C)cc1	i	i	95.0	98.0	-7.1	-4.0	nt	nt	nt	nt	nt
COc1ccc(Cn2c(-c3ccc(Br)cc3)c[n+]3ccccc23)cc1	9.61*	i	110.0	140.0*	-17.5	36.0	118.0	11.0	106.0	70.5*	-60*
COc1ccccc1NS(=O)(=O)c1cc([N+](=O)[O-])ccc1N/N=C/c1sc(N2CCOCC2)nc1-c1ccccc1	i	i	81.0	65.0	4.5	205.0*	85.0	-10.0	94.0	23.3*	i
Cn1c(=N)n(CC(=O)c2ccc(Br)s2)c2ccccc21	i	i	nt	nt	-19.6	nt	nt	nt	nt	nt	nt
CCOC(=O)c1ccc2[nH]c3c(c2c1)CN(C)CC3	6.85*	i	105.0	129.0	-3.2	24.0*	124.0	16.0	100.0	32.0*	-43.2*
